# Measured values taken from PubChem BioAssay (Tox21).
# Inconclusive results are not listed. A call without a number means that no potency is given here. Values without a mark were called inactive. Activity calls are given as the source filed them. Unless noted, the call rests on the fitted dose curve.
# Experiments:
# [1] = qHTS assay to identify small molecule agonists of the NFkB signaling pathway - cell viability counter screen (AID 1159515); further: series mostly up to about 61 µM; nearly all actives have a fitted effect of over 55% in size
# Procedure, shortened: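 Plate 2,000 NFkB-bla ME-180 cells/well; incubate overnight. Add compounds, 5 hr at 37 C. Add FRET substrate, 1.5 hr RT. Add CellTiter-Glo, 30 min RT; read luminescence.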
# [2] = qHTS assay to identify small molecule agonists of the endoplasmic reticulum stress response signaling pathway (AID 1159516; active means well fitted activation curve with a large enough effect in the signal ratio in the repeat runs, not every such curve was filed as active; the % refers to the signal ratio)
# Procedure, shortened: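 Beta-lactamase expression from the ER stress response element in HeLa reporter cells is quantified with the LiveBLAzer B/G FRET substrate, read at 405 nm excitation after 2 hr at room temperature, following 5 hr compound treatment at 37 C.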
# [3] = qHTS assay to identify small molecule agonists of the endoplasmic reticulum stress response signaling pathway - cell viability counter screen (AID 1159517); further: series mostly up to about 61 µM; nearly all actives have a fitted effect of over 50% in size
# Procedure, shortened: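 ESRE-bla HeLa cells (1,500/well) were plated overnight at 37 C and exposed to compounds for 5 hr. After the 2 hr beta-lactamase substrate read, CellTiter-Glo went into the same wells, and luminescence was read after 30 min at room temperature.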
# [4] = qHTS assay to identify small molecule antagonists of the retinoid-related orphan receptor gamma (ROR-gamma) signaling pathway - cell viability counter screen (AID 1159520; active means well fitted curve in the direction sought with a large enough effect in the repeat runs; an effect the other way counts as inactive or inconclusive; further: nearly all actives have a fitted effect of over 50% in size; further: potency means the concentration at half of the fitted maximal effect)
# Procedure, shortened: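 Cytotoxicity was read from cellular ATP (CellTiter-Glo luminescence) after 16 hr at 37 C with 1 uM doxycycline induction. The inducer was added 2 hr after compound transfer to Tet-on ROR gamma CHO cells.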
# [5] = biological target: Nuclear receptor ROR-gamma (Homo sapiens) (UniProt P51449); assay: qHTS assay to identify small molecule antagonists of the retinoid-related orphan receptor gamma (ROR-gamma) signaling pathway (AID 1159521; active means well fitted curve in the direction sought with a large enough effect in the repeat runs; an effect the other way counts as inactive or inconclusive; further: nearly all actives have a fitted effect of over 50% in size; further: potency means the concentration at half of the fitted maximal effect;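 on activity change, negative = inhibition: CHO cells with doxycycline inducible ROR-gamma driving an RORE luciferase reporter; top concentration of the series differs between compounds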)
# Procedure, shortened: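 CHO Tet-on RORγ, RORE-luc reporter. Cpd 2 h pre-incubation, then dox hyclate 1 uM final, 16 h, 37 C/5% CO2. ONE-Glo luminescence; decrease = antagonist.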
# [6] = qHTS assay to identify small molecule agonists of the AP-1 signaling pathway - cell viability counter screen (AID 1159525); further: nearly all actives have a fitted effect of over 55% in size
# Procedure, shortened: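 Intracellular ATP by Cell Titer Glo luminescence (30 min, RT) in the same ME-180 AP-1-bla wells after the 5 h compound exposure at 37 °C. Normalised to tetra n-octyl ammonium bromide and DMSO controls.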
# [7] = biological target: Retinoic acid receptor RXR-alpha (Homo sapiens) (UniProt P19793); assay: qHTS assay to identify small molecule agonists of the RXR signaling pathway (AID 1159527); further: nearly all actives have a fitted effect of over 35% in size; further: potency means the concentration at half of the fitted maximal effect
# Sequence of Retinoic acid receptor RXR-alpha (Homo sapiens) (P19793 whole entry, looked up): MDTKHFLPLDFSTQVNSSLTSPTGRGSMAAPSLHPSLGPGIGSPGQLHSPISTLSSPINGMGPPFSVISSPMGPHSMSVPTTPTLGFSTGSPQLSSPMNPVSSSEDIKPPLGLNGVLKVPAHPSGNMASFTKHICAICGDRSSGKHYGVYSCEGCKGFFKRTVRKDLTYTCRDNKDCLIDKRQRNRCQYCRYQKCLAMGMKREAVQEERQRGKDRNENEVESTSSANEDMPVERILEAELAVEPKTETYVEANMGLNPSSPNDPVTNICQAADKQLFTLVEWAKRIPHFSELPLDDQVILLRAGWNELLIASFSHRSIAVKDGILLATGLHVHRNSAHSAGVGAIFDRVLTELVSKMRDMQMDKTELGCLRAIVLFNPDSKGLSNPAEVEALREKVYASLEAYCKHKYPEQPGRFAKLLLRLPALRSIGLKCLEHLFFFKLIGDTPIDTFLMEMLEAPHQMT
# Procedure, shortened: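 Read-out: beta-lactamase FRET ratio (405 nm excitation, 460 and 530 nm emission) after 2 hr substrate loading at room temperature. Cells were RXR-alpha-UAS-bla HEK 293T treated with compounds for 16 hr in 2% charcoal-stripped FBS medium.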
# [8] = qHTS assay to identify small molecule antagonists of the vitamin D receptor (VDR) signaling pathway - cell viability counter screen (AID 743225; active means well fitted curve in the direction sought with a large enough effect in the repeat runs; an effect the other way counts as inactive or inconclusive; further: nearly all actives have a fitted effect of over 50% in size)
# Procedure, shortened: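 Read-out: CellTiter-Glo luminescence measured 30 min after reagent addition at room temperature. Cells were VDR-bla HEK 293T exposed 16 h at 37C, 5% CO2, to compound with 3 nM final calcitriol agonist.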
# [9] = qHTS assay to identify small molecule agonists of the vitamin D receptor (VDR) signaling pathway - cell viability counter screen (AID 743224; active means well fitted curve in the direction sought with a large enough effect in the repeat runs; an effect the other way counts as inactive or inconclusive)
# Procedure, shortened: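 In parallel with the bla FRET readout, cytotoxicity toward VDR-bla cells after 16 h compound exposure was assessed by CellTiter-Glo, with luminescence recorded after a 30 min room-temperature incubation.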
# [10] = qHTS assay to identify small molecule agonists of the AP-1 signaling pathway (AID 1159526)
compound,measurement,setting,value
C[C@@H](C1=C(CCN(C)C)Cc2ccccc21)c1ccccn1,Potency,[1],inactive
same,Potency,[2],inactive
same,outcome,[3],inactive
same,Potency,[4],inactive
same,Potency,[5],inactive
same,Potency,[6],inactive
same,Potency,[7],inactive
CN(C(=O)CCCOc1ccc2[nH]c(=O)ccc2c1)C1CCCCC1,Potency,[8],inactive
same,Potency,[1],inactive
same,Potency,[2],inactive
same,outcome,[3],inactive
same,Potency,[4],inactive
same,Potency,[5],inactive
same,Potency,[6],inactive
same,Potency,[7],inactive
O=C(c1ccccc1)c1ccc2n1CCC2C(=O)O (configuration not stated),Potency,[9],inactive
same,Potency,[8],inactive
same,Potency,[1],inactive
same,Potency,[2],inactive
same,outcome,[3],inactive
same,Potency,[4],inactive
same,Potency,[5],inactive
same,Potency,[6],inactive
same,Potency,[10],inactive
CCCCCC/C=C/C=O,Potency,[9],inactive
same,Potency,[1],inactive
same,Potency,[2],inactive
same,outcome,[3],inactive
same,Potency,[4],inactive
same,Potency,[5],inactive
same,Potency,[6],inactive
same,Potency,[7],inactive
O=C(O)[C@@H]1[C@H]2C[C@H]3c4[nH]c5ccccc5c4CCN3C[C@@H]2CC[C@@H]1O,Potency,[9],inactive
same,Potency,[1],inactive
same,Potency,[2],inactive
same,outcome,[3],inactive
same,Potency,[4],inactive
same,Potency,[5],inactive
same,Potency,[6],inactive
same,Potency,[7],inactive
CCCC(=O)OCC,Potency,[8],inactive
same,Potency,[1],inactive
same,Potency,[2],inactive
same,outcome,[3],inactive
same,Potency,[4],inactive
same,Potency,[5],inactive
same,Potency,[6],inactive
same,Potency,[10],inactive
COc1ccc(OC)c(OC)c1,Potency,[9],inactive
same,Potency,[8],inactive
same,Potency,[1],inactive
same,Potency,[2],inactive
same,outcome,[3],inactive
same,Potency,[4],inactive
same,Potency,[5],inactive
same,Potency,[6],inactive
same,Potency,[10],inactive
CCCCCc1ccc(N)cc1,Potency,[9],inactive
same,Potency,[8],inactive
same,Potency,[1],inactive
same,Potency,[2],inactive
same,outcome,[3],inactive
same,Potency,[4],inactive
same,Potency,[5],inactive
same,Potency,[6],inactive
same,Potency,[7],inactive
C=C(C)C(=O)OC(C)C,Potency,[1],inactive
same,Potency,[2],inactive
same,outcome,[3],inactive
same,Potency,[4],inactive
same,Potency,[5],inactive
same,Potency,[6],inactive
same,Potency,[7],inactive
Cc1ccc(C(C)c2ccc(C)c(C)c2)cc1C,Potency,[8],inactive
same,Potency,[1],inactive
same,Potency,[2],inactive
same,outcome,[3],inactive
same,Potency,[4],inactive
same,Potency,[5],inactive
same,Potency,[6],inactive
same,Potency,[10],inactive
CCCCc1cc2ccccc2c(OCCN(C)C)n1,Potency,[9],inactive
same,Potency,[8],inactive
same,Potency,[1],inactive
same,Potency,[2],inactive
same,outcome,[3],inactive
same,Potency,[4],inactive
same,Potency,[5],inactive
same,Potency,[6],inactive
same,Potency,[7],inactive
O=C(O)C1CCC(C(=O)O)CC1 (configuration not stated),Potency,[9],inactive
same,Potency,[8],inactive
same,Potency,[1],inactive
same,Potency,[2],inactive
same,outcome,[3],inactive
same,Potency,[4],inactive
same,Potency,[5],inactive
same,Potency,[6],inactive
same,Potency,[7],5.48 µM (active)
CCOC(=O)CC(=O)c1cc(F)c(Cl)nc1Cl,Potency,[9],inactive
same,Potency,[1],inactive
same,Potency,[2],inactive
same,outcome,[3],inactive
same,Potency,[4],inactive
same,Potency,[5],inactive
same,Potency,[6],inactive
same,Potency,[7],inactive
CC(=O)NCCCS(=O)(=O)O,Potency,[8],inactive
same,Potency,[1],inactive
same,Potency,[2],inactive
same,outcome,[3],inactive
same,Potency,[4],inactive
same,Potency,[5],inactive
same,Potency,[6],inactive
same,Potency,[10],inactive
Cc1cc(NC(=O)C(=O)O)cc(C)c1Oc1ccc(O)c2c1CCC2,Potency,[8],inactive
same,Potency,[1],inactive
same,Potency,[2],inactive
same,outcome,[3],inactive
same,Potency,[4],inactive
same,Potency,[5],inactive
same,Potency,[6],inactive
same,Potency,[10],inactive
Oc1ccc(Cc2ccccc2)cc1,Potency,[9],inactive
same,Potency,[1],inactive
same,Potency,[2],inactive
same,outcome,[3],inactive
same,Potency,[4],inactive
same,Potency,[5],inactive
same,Potency,[6],inactive
same,Potency,[7],inactive
O=C(Cl)c1c(Cl)cccc1Cl,Potency,[8],inactive
same,Potency,[1],inactive
same,Potency,[2],inactive
same,outcome,[3],inactive
same,Potency,[4],inactive
same,Potency,[5],inactive
same,Potency,[6],inactive
same,Potency,[10],inactive
CC(=O)Nc1ccc(/C=N/NC(N)=S)cc1,Potency,[9],inactive
same,Potency,[8],inactive
same,Potency,[1],inactive
same,Potency,[2],inactive
same,outcome,[3],inactive
same,Potency,[4],inactive
same,Potency,[5],inactive
same,Potency,[6],inactive
same,Potency,[10],inactive
CN1CCC(=C2c3ccccc3CCc3sccc32)CC1,Potency,[9],inactive
same,Potency,[1],inactive
same,Potency,[2],inactive
same,outcome,[3],inactive
same,Potency,[4],inactive
same,Potency,[5],inactive
same,Potency,[6],inactive
same,Potency,[7],inactive
CC(=O)N(CC(=O)N(C)C)c1ccccc1,Potency,[9],inactive
same,Potency,[8],inactive
same,Potency,[1],inactive
same,Potency,[2],inactive
same,outcome,[3],inactive
same,Potency,[4],inactive
same,Potency,[5],inactive
same,Potency,[6],inactive
same,Potency,[7],inactive
CC(C)c1ccccc1C(C)C,Potency,[9],inactive
same,Potency,[8],inactive
same,Potency,[1],inactive
same,Potency,[2],inactive
same,outcome,[3],inactive
same,Potency,[4],inactive
same,Potency,[5],inactive
same,Potency,[6],inactive
same,Potency,[7],inactive
CC[C@H](C)[C@@H](C(=O)O)n1sc2ccccc2c1=O,Potency,[8],inactive
same,Potency,[1],inactive
same,Potency,[2],inactive
same,outcome,[3],inactive
same,Potency,[4],inactive
same,Potency,[5],inactive
same,Potency,[6],inactive
same,Potency,[10],inactive
CC/C(=C\C(=N/O)C(N)=O)C(C)[N+](=O)[O-] (configuration not stated),Potency,[9],inactive
same,Potency,[8],inactive
same,Potency,[1],inactive
same,Potency,[2],inactive
same,outcome,[3],inactive
same,Potency,[4],inactive
same,Potency,[5],inactive
same,Potency,[6],inactive
same,Potency,[10],inactive
CNS(=O)(=O)Cc1ccc2[nH]cc(CCN(C)C)c2c1,Potency,[9],inactive
same,Potency,[8],inactive
same,Potency,[1],inactive
same,Potency,[2],inactive
same,outcome,[3],inactive
same,Potency,[4],inactive
same,Potency,[5],inactive
same,Potency,[6],inactive
same,Potency,[7],inactive
C=Cc1c(C)c2cc3[nH]c(cc4nc(cc5nc(cc1[nH]2)C(C)=C5CCC(=O)O)C(CCC(=O)O)=C4C)c(C)c3C=C,Potency,[8],inactive
same,Potency,[1],inactive
same,Potency,[2],inactive
same,outcome,[3],inactive
same,Potency,[4],inactive
same,Potency,[5],26.6 µM (active)
same,Potency,[6],inactive
same,Potency,[7],inactive
CC(C(=O)O)c1ccc(C(=O)c2ccccc2)s1 (configuration not stated),Potency,[9],inactive
same,Potency,[8],inactive
same,Potency,[1],inactive
same,Potency,[2],inactive
same,outcome,[3],inactive
same,Potency,[4],inactive
same,Potency,[5],inactive
same,Potency,[6],inactive
same,Potency,[10],inactive
O=C(/C=C/c1ccc(O)c(O)c1)O[C@@H]1C[C@](O)(C(=O)O)C[C@@H](O)[C@H]1O,Potency,[9],inactive
same,Potency,[8],inactive
same,Potency,[1],inactive
same,Potency,[2],inactive
same,outcome,[3],inactive
same,Potency,[4],inactive
same,Potency,[5],inactive
same,Potency,[6],inactive
same,Potency,[7],inactive
CN(C)CCCOc1nn(Cc2ccccc2)c2ccccc12,Potency,[1],inactive
same,Potency,[2],inactive
same,outcome,[3],inactive
same,Potency,[4],inactive
same,Potency,[5],inactive
same,Potency,[6],inactive
same,Potency,[7],inactive
CC(=O)SCc1ccco1,Potency,[9],inactive
same,Potency,[8],inactive
same,Potency,[1],inactive
same,Potency,[2],inactive
same,outcome,[3],inactive
same,Potency,[4],inactive
same,Potency,[5],inactive
same,Potency,[6],inactive
same,Potency,[7],inactive
CC(C)c1ccc2c(C(C)C)cc(C(C)C)c(S(=O)(=O)O)c2c1,Potency,[9],inactive
same,Potency,[8],inactive
same,Potency,[1],inactive
same,Potency,[2],inactive
same,outcome,[3],inactive
same,Potency,[4],inactive
same,Potency,[5],inactive
same,Potency,[6],inactive
same,Potency,[7],inactive
CCC(=O)OC(C)(C)C1CC=C(C)CC1 (configuration not stated),Potency,[8],inactive
same,Potency,[1],inactive
same,Potency,[2],inactive
same,outcome,[3],inactive
same,Potency,[4],inactive
same,Potency,[5],inactive
same,Potency,[6],inactive
same,Potency,[10],inactive
CC(C)CCCC(C)CCO (configuration not stated),Potency,[8],inactive
same,Potency,[1],inactive
same,Potency,[2],inactive
same,outcome,[3],inactive
same,Potency,[4],inactive
same,Potency,[5],inactive
same,Potency,[6],inactive
same,Potency,[10],inactive
CCN(CCO)CCCC(C)Nc1ccnc2cc(Cl)ccc12 (configuration not stated),"activity change, negative = cytotoxicity",[9],1.38% [at 5.95 µM]
same,"viability change, negative = cytotoxic",[8],-0.399% [at 6.95 µM]
same,"activity, negative = cytotoxic",[1],7.84% [at 6.95 µM]
same,activation,[2],-0.628% [at 6.95 µM]
same,"activity change, negative = cytotoxicity",[3],5.2% [at 6.95 µM]
same,"activity, negative = cytotoxicity",[4],0.752% [at 8.39 µM]
same,"activity change, negative = inhibition",[5],13.3% [at 8.39 µM]
same,"viability change, negative = cytotoxic",[6],2.23% [at 6.97 µM]
same,activation,[7],7.66% [at 6.98 µM]
C=CC(=O)OCC(C)OCC(C)OCC(C)OC(=O)C=C (configuration not stated),Potency,[1],inactive
same,Potency,[2],inactive
same,outcome,[3],inactive
same,Potency,[4],21.7 µM (active)
same,Potency,[6],inactive
CC(C)c1cccc(C(C)C)c1NC(=O)NS(=O)(=O)c1cc(C(C)(C)O)co1,Potency,[9],inactive
same,Potency,[8],inactive
same,Potency,[1],inactive
same,Potency,[2],inactive
same,outcome,[3],inactive
same,Potency,[4],inactive
same,Potency,[5],inactive
same,Potency,[6],inactive
CN(C)CC/C=C1\c2ccccc2COc2ccccc21,Potency,[9],inactive
same,Potency,[8],inactive
same,Potency,[1],inactive
same,Potency,[2],inactive
same,outcome,[3],inactive
same,Potency,[4],inactive
same,Potency,[5],inactive
same,Potency,[6],inactive
